The campaign covered roughly 65,000 compounds. About 2,100 (3.2%) showed an effect of 50% or more. The median lay at about -52%. The full list was thinned out, with strong results kept by preference.

For the test, the system named is Plasmodium falciparum. Description: Screen against P. falciparum Asexual Blood Stage (ABS), at 5uM. It is filed as functional, Dd2. The following applies: tested at 5 uM.
Regarding `COC(=O)COc1cc(NCc2c(C)noc2C)c(Cl)cc1C`, the INHIBITION is -49.6%.
The result for `CCN1CCOC(CNCc2ccccc2OCC(=O)N(C)C)C1` (stereo not given) reads -19.5%; that for `Cc1cnn(CC2CCCN2C(=O)Cc2ccc3c(c2)CCO3)c1` (stereo not given), -48.8%.
The result for `Cc1cc(C[C@@H]2CCC[C@H]2NCc2c[nH]nc2-c2ccccc2)on1` reads 57.4%; that for `CCn1cc(S(=O)(=O)N2CCC(C)Sc3ccccc32)cn1` (stereo not given), -0.433%; that for `O=C1CCC2(CCN(c3cccc(C(F)(F)F)n3)CC2)CN1CCO`, -33.7%.
The result for `CCCN1CCC(CNC(=O)C2(c3ccccc3)CCC2)C1` (stereo not given) reads 66.3%; that for `O=C(NCCc1ccccc1F)NCC(O)c1cccc(F)c1` (stereo not given), -156%; that for `Cn1cc(C[C@H]2[C@H](N3CCOCC3)CCN2c2ncc(F)cn2)cn1`, -63.8%.
Take `Cn1ccnc1CN1CCC(c2ccnc(-c3cccc(O)c3)c2)C1` (stereo not given): the INHIBITION is recorded as 30.7%.
The value for `CCN1CCO[C@@H]2CN(S(=O)(=O)c3cccs3)CC[C@@H]2C1` was 40.2%; that for `CC(C)c1ccc(NC(=O)Cn2cc(I)cn2)cc1` was -19%; that for `Cc1nc(C2CCCNC2)cc(N(C)CCc2ccccc2)n1` (stereo not given) was 53.5%.
The value for `O=C(NCCc1ccn(-c2ccccc2)n1)N1CCSCC1` was -122%; that for `Cc1cc(C2CCCN(CCc3ccc4c(c3)CCO4)C2)n[nH]1` (stereo not given) was -25.4%.
The result for `COc1ccccc1OC1CN(C(=O)c2ccccc2C(C)=O)C1` reads -184%; that for `Cc1nc(C)n(CC2CCCCN2Cc2nc(-c3ccoc3)no2)n1` (stereo not given), -49.9%.
Take `Cn1ccnc1C(=O)N1CCC2(CCN2c2ncccn2)C1` (stereo not given): the INHIBITION was -49.3%.
The result for `CNC(=O)c1cn2cc(-c3ccccc3Cl)n(CC3CC3)c(=O)c2n1` reads 54.7%; that for `CC(C)c1ccc(-n2nnc(C(=O)O)c2-c2ccccn2)cc1`, -101%; that for `CC(Cn1ccnc1)NC(=O)N1CCN(Cc2ccsc2)CC1` (stereo not given), 58.4%.
The value for `COc1ccc(C(=O)Nc2c(C(=O)N(C)C)nn(C)c2C)cc1` was -64.8%.
The result for `NCC(c1ccccc1)N1CCc2sccc2C1` (stereo not given) reads 57.9%; that for `COCCNC(=O)[C@H]1CN(c2nnc(C)s2)C[C@H]2OCC[C@@H]12`, -167%.
Turning to `Cn1cc(C[C@H]2[C@H](O)CCN2C(=O)c2ccsc2)cn1`, the INHIBITION is -51.7%.
As to `COC(=O)CCC(=O)NCc1cccnc1N1CCc2ccccc2C1`, the INHIBITION worked out at 58.5%.
As to `CC(NC(=O)NC1CCN(Cc2ccncc2)CC1)c1ccc(F)cc1` (stereo not given), the INHIBITION was -35.2%.
The result for `Cc1cc(CNC(=O)NC(C)(CO)C2CC2)c(C)s1` (stereo not given) reads -55.5%; that for `CN(C(=O)Cn1nc(-c2ccccc2)ccc1=O)C1CCS(=O)(=O)C1` (stereo not given), -30.2%.
The value for `CCc1cnc(C)nc1NCCN1CCOCC1` was -11.8%.

For the origin of these results see ChEMBL document CHEMBL4513216, “Probing the Open Global Health Chemical Diversity Library for Multistage-Active Starting Points for Next-Generation Antimalarials” (ACS Infect Dis, 2020).
